Our source for the inhibition values is PubChem BioAssay.

Calls of active or inactive are those of the source. No stated cut-off is given here; in the data, active means inhibition above about 44%; inactive means the rest.

For orientation: inhibition means the change of the read-out against control, counted positive when it falls.

In the assay the target is Steroidogenic factor 1 (Homo sapiens) (UniProt Q13285). Briefly: inverse agonism at SF1 nuclear receptor – cell-based, luminescence, high throughput, counter-screen for LRH-1 inverse agonist project (AID 651614).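 Further: cells cotransfected with StAR promoter reporter and SF1 expression vector; 0% = vehicle on cells with receptor and 100% = vehicle on cells lacking receptor.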 The settings on record: cell-based SF1 luciferase reporter, at 3.6 µM, hits give high values. (The purpose of a counterscreen is to sort out artefacts and off-target activity.)
Chain of Steroidogenic factor 1 (Homo sapiens) (Q13285 whole entry, looked up): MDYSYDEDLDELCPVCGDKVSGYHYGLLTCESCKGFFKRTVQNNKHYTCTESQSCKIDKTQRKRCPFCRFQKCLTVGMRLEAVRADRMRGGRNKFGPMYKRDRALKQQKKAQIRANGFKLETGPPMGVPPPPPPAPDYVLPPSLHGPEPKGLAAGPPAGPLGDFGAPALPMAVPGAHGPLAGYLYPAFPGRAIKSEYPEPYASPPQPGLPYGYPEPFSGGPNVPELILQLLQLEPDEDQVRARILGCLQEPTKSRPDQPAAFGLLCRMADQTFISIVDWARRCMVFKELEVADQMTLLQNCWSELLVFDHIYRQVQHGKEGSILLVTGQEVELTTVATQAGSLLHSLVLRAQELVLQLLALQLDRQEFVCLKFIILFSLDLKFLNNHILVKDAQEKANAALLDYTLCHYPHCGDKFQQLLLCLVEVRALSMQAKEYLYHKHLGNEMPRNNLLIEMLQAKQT
For `COc1ccc(-n2c(SCC(=O)NCc3ccco3)nc3sc4c(c3c2=O)CCN(C)C4)cc1`, the inhibition was 11% (inactive).
As for `COc1ccc(NC(=O)Cn2nnc(C(=O)Nc3ccccc3C)c2N)cc1`, the figure is 37.6% (inactive).
Take `Cc1cccc(C(=O)N[C@H](C(=O)Nc2ncc(C)s2)C(C)C)c1`: the inhibition is 39.8% (inactive).
Consider `Cc1ccc(N2CC(C(=O)Nc3nc4ccc(S(C)(=O)=O)cc4s3)CC2=O)cc1` (stereo not given), for which the inhibition is 48.4% (active).
`CC(=O)c1ccc(OC(C)C(=O)OCC(=O)NCCc2ccccc2)cc1` (stereo not given): the inhibition was 40.7% (inactive).
Consider `CC(=O)C(C(C)=O)c1c(Cl)c(O)c(O)c2c(C(=O)c3ccccc3)coc12`, for which the inhibition is 92.8% (active).
`O=C(CN1C(=O)NC2(CCCCCC2)C1=O)Nc1ccc([N+](=O)[O-])cc1`: the inhibition is 59.6% (active).
For `CCOC(=O)c1cccc(C2=CC(=O)CC(C)(C)C2)c1`, the inhibition is 48.8% (active).
As for `OCC1OC(n2cnc3c(/C=C(\O)c4ccccc4)ncnc32)C(O)C1O` (stereo not given), the inhibition is -0.35% (inactive).
Regarding `COc1cccc(C=Nc2ccc3c(c2)OCCO3)c1O`, the inhibition was -7.99% (inactive).
With `COc1ccc(S(=O)(=O)Nc2ccc(CC#N)cc2)cc1`, the inhibition was 29.7% (inactive).
Take `COc1cccc(C(C)(O)c2nc(-c3cccc(C#N)c3)cs2)c1` (stereo not given): the inhibition was 49.4% (active).
For the compound `Cc1ccc(C)c(NC(=O)CSc2nc3c(oc4ccccc43)c(=O)n2-c2ccccc2)c1`, the inhibition is 46.7% (active).
Consider `Cc1cc(C)c2nc(NC(=O)c3ccc([N+](=O)[O-])o3)sc2c1`, for which the inhibition is 53.7% (active).
On to `O=C(CSc1ncn[nH]1)Nc1ccc(Cl)c(Cl)c1`, for which the inhibition was 39% (inactive).
As for `O=C1CC(c2cccc([N+](=O)[O-])c2)c2ccc3ccccc3c2N1` (stereo not given), the figure is 39.5% (inactive).
The same measure for `COC(=O)Cc1sc(-c2ccccn2)nc1-c1ccccc1`: 58.9% (active).
`COc1cc(OC)cc(C(=O)N[C@H](C(=O)OCC(=O)Nc2ccc3c(c2)OCO3)C(C)C)c1`: the inhibition was 45.9% (active).
In the case of `O=C(Nc1ccc(Oc2ccccc2)cc1)c1csc([C@H]2C[C@H](O)[C@@H](CO)O2)n1`, the inhibition was 61.1% (active).
Regarding `COc1ccc(NC(=O)C2=CC(c3ccc(OC)c(OC)c3)=NS(=O)(=O)N2C)cc1`, the inhibition was 49.4% (active).
For `Cc1ccc2c(c1)Oc1ccc(NC(=O)CCl)cc1C(=O)N2`, the inhibition is 75.6% (active).
As for `CC(C)(Oc1ccc(Cl)cc1)C(=O)OCC(=O)NCCc1ccccc1`, the figure is 46.8% (active); as for `O=C(CSC1=NC2(CCCCCC2)N=C1c1ccccc1)Nc1ccc2c(c1)OCCO2`, 62.2% (active).
As to `Cc1cc(C)c(C(N)=O)c(Nc2cccc3ccccc23)n1`, the inhibition was 22.7% (inactive).
On to `COc1ccc2c(c1)C1C=CCC1C(c1cc3c(cc1Br)OCO3)N2` (stereo not given), for which the inhibition was 30.1% (inactive).
The same measure for `CC1=C(n2nnc([N+](=O)[O-])n2)C(c2cccnc2)C(C#N)=C(N)O1` (stereo not given): 21.5% (inactive).
Regarding `CCCN(CC(=O)Nc1ccccc1C)CC(=O)Nc1ccc(Br)cc1F`, the inhibition is 51.6% (active).
With `CC(=O)Nc1cc(-c2ccccc2N(C)C)cn2c(-c3ccc(S(C)(=O)=O)cc3)cnc12`, the inhibition is 36.5% (inactive).
As for `CCCc1nc2cc(C)c(Br)c(C)n2c1Cc1ccc(OC)cc1C`, the figure is 45.3% (active); as for `CCc1cc(=O)oc2c(C)c(OCC(=O)NC3CC(C)(C)NC(C)(C)C3)ccc12`, 56.1% (active); as for `Cc1c(Cl)cccc1NC(=O)CSc1nnc(C)n1CC1CCCO1` (stereo not given), 14.9% (inactive).
As for `Cc1nnsc1S(=O)c1ccc(Br)cc1` (stereo not given), the figure is 44.9% (active); as for `COc1ccc(CN(C)C(=O)CCl)cc1`, 52.9% (active).
Regarding `CCc1nc(SCC(=O)N2CCc3cc(OC)c(OC)cc3C2)c(C#N)cc1C`, the inhibition was 45.4% (active).
For `Cc1cc(C)c2nc(-c3cccnc3)cc(C(=O)NC(C)c3cnn(C)c3C)c2c1` (stereo not given), the inhibition is 50.9% (active).
Regarding `COc1ccc(CCNC(=O)CSc2nc(O)c(CCC(C)C)c(=O)[nH]2)cc1OC`, the inhibition is 50.4% (active).
As to `CS(=O)(=O)N1CCCC(c2nc(-c3ccc(S(=O)(=O)NCc4ccccc4)cc3)no2)C1` (stereo not given), the inhibition is 52.7% (active).
Take `Cc1ccc(NC(=O)CSc2nsc(SCC(=O)Nc3ccc(C)cc3C)c2C#N)c(C)c1`: the inhibition was 34.5% (inactive).
Regarding `CCOC(=O)c1cc2sccc2n1CC(=O)Nc1ccc2c(c1)OCCO2`, the inhibition was 52.2% (active).
`COc1ccc(NC(=O)CSc2nc3nc(C)cc(C)c3c(=O)[nH]2)cc1`: the inhibition is 48.5% (active).
